# According to PubChem BioAssay (NCATS):
# Inconclusive results are not listed. Values without a mark were called inactive. The source made the active and inactive calls. Calls follow the shape of the dose curve; as a rule, active = well fitted inhibition curve with a large enough effect; inconclusive = small, poorly fitted or top-dose-only effect; inactive = flat fitted curve, though single readings scatter.
# Biological target: Calcium and integrin-binding protein 1 (Homo sapiens) (UniProt Q99828)
# Sequence (Q99828 whole entry, looked up): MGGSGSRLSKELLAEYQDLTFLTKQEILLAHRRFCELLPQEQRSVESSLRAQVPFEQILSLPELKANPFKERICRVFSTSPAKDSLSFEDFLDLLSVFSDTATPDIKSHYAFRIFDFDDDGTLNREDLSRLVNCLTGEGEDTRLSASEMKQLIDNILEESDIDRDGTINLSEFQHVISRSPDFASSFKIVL
# Test: Primary qHTS for Identification of Calcium Integrin Binding Protein 1 (CIB1) Competitor (AID 1508620); also: top concentration of the series differs between compounds
# Conditions: CIB1-GST / FITC-alphaIIb peptide fluorescence polarization; series mostly up to 114 µM; activity change, negative = inhibition: at the top concentration
# Summary of the method: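 Fluorescence polarization competition: GST-tagged CIB1 (1 uM final) preincubated with compound 15 min at room temperature, then FITC-labelled alphaIIb peptide (100 nM final) added. After 15 min at room temperature, polarization read at Ex 480/Em 540.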
# % is scaled to controls: 0 for no effect and ±100 for the full control effect.
Structure (SMILES),"activity change, negative = inhibition",Potency
NC(=O)C1CCN(c2nc(-c3ccc4c(c3)OCCCO4)cs2)CC1,-1.7% [at 384 µM],–
O=C(Nc1ccc(F)c(F)c1)Nc1nnc(-c2ccncc2)s1,3.77%,–
O=C(Cn1cc(CNC(=O)C2CCCCC2)nn1)Nc1cc(C(F)(F)F)ccc1Cl,2.8%,–
Fc1ccc(Nc2nc(-c3ccncc3)nc3ccccc23)cc1F,-3.73%,–
Cc1ccc(-c2ccc(CNc3nc(-c4ccccc4C(C)C)ncc3F)cc2)cn1,0.852%,–
O=S(=O)(c1ccc2c(c1)OCCO2)N1CCN(S(=O)(=O)c2cccc(Cl)c2F)CC1,-2.63%,–
O=[S+]([O-])(c1ccc2c(c1)OCCO2)N1CCN([S+](=O)([O-])c2cc(Cl)ccc2F)CC1,3.78%,–
NC(=O)C1CCN(c2nc(-c3ccccc3Cl)cs2)CC1,4.96%,–
O=C1CCCC2=C1C(c1[nH]ncc1Cl)N=C(Nc1nc3cc(Cl)ccc3o1)N2 (centres undefined),-5.19%,–
Cc1ccc(OCCn2c(CCNC(=O)c3ccc(C(C)(C)C)cc3)nc3ccccc32)cc1,5.14%,–
N#Cc1nc(Nc2ccc(C(F)(F)F)cc2)nc(NC2CCCC2)n1,-0.681%,–
CSc1cnc(-c2ccccc2C(C)C)nc1NCc1ccc(-c2cccnc2)cc1,2.63%,–
CC(=O)Nc1sc2c(c1-c1nc3ccccc3s1)CNCC2,-21.3%,–
Cc1cc(C)nc(NC(=S)N2CCN(c3cccc(S(C)(=O)=O)c3)CC2)c1,-3.91%,–
COc1cc(-c2nc(Nc3ccc(F)c(F)c3)c3ccccc3n2)ccn1,8.98%,–
COc1ccc(C2Nc3ccccc3C(=O)N2CCCN(C)C)cc1COc1ccc(NC(C)=O)cc1 (centres undefined),-0.487%,–
O=C(CNC(=O)c1ccc(-c2ccccc2)cc1)OC(C(=O)Nc1cc(C(F)(F)F)ccc1Cl)c1ccccc1 (centres undefined),-0.854%,–
Cc1c(P(=S)(c2ccccc2)c2ccccc2)c2ccccc2n1CCc1ccccc1,2.03%,–
COc1ccc(C(=O)Nc2ccc(-c3nc4ccccc4[nH]3)cc2)cc1C(F)(F)F,3.33%,–
O=C(CSc1nnc(-c2cccc(S(=O)(=O)N3CCCC3)c2)n1-c1ccccc1)Nc1ccccc1,13.1%,–

Structure (SMILES),"activity change, negative = inhibition",Potency
O=C(O)c1ccc2c(c1)C(=O)N([C@H](Cc1cccc3ccccc13)C(=O)O)C2=O,0.912%,–
CC1=C(C(=O)Nc2ccccc2C)C(c2ccccc2Br)N=C(Nc2nc3ccccc3o2)N1 (centres undefined),-0.382%,–
COc1ccc(C2Nc3ccccc3C(=O)N2Cc2ccncc2)cc1COc1ccc(NC(C)=O)cc1 (centres undefined),-4.08%,–
Cc1ccc(OCCn2c(CCNC(=O)c3ccc4ccccc4c3)nc3ccccc32)cc1,34.1%,–
Cc1ccc(OCCn2c(CCNC(=O)c3cccc(C)c3)nc3ccccc32)cc1,4.84%,–
Cc1ccc(CNc2ncnc3ccc(-c4oc(-c5ccccc5)nc4C)cc23)o1,-7.71%,–
O=C1c2ccccc2C(=O)N1Cc1cccnc1,-0.263%,–
COc1ccc(C2Nc3ccccc3C(=O)N2Cc2cccc(C(F)(F)F)c2)cc1COc1ccc(NC(C)=O)cc1 (centres undefined),3.71%,–
Nc1cc(NC(=O)Nc2nnc(-c3ccncc3)s2)ccc1Cl,-5.78%,–
N#Cc1c(-c2ccc3c(c2)OCO3)no[n+]1[O-],-1.28%,–
Cc1ccc(OCCn2c(CCNC(=O)c3ccc(C(F)(F)F)cc3)nc3ccccc32)cc1,-1.97%,–
O=C1CCCC2=C1C(c1[nH]ncc1Cl)NC(=NCc1ccncc1)N2 (centres undefined),-4.89%,–
Oc1ccc(CNc2cccc(C(F)(F)F)c2)c2cccnc12,15%,–
O=S1(=O)N=C(Oc2ccc(C(F)(F)F)cc2)c2ccccc21,0.595%,–
Cc1cc(NC(=O)Nc2cccc(-c3ccncc3)n2)ccc1Cl,–,inactive
CC(=O)Nc1cccc(S(=O)(=O)N2CCN(S(=O)(=O)c3ccc4c(c3)OCCO4)CC2)c1,3.22%,–
O=S(=O)(c1ccc2c(c1)OCCO2)N1CCN(S(=O)(=O)c2cccs2)CC1,-2.71%,–
O=C(O)Cc1cc(F)c(S(=O)(=O)N2CCN(S(=O)(=O)c3ccc4c(c3)OCCO4)CC2)cc1F,-7.57%,–
O=[N+]([O-])c1ccccc1CSc1nc2ncc(Br)cc2[nH]1,1.76%,–
